± gives the standard deviation of the averaged measurements. The full data set covers some 5,400 targets. This sample favours those with the largest changes.
Compound: Nc1nc2c(ncn2[C@@H]2O[C@H](COP(=O)(O)OP(=O)(O)OP(=O)(O)O)[C@@H](O)[C@H]2O)c(=O)[nH]1 [guanosine triphosphate]
Assay: NP40-soluble protein abundance relative to vehicle (solubility fold change) (ratio); higher = more soluble protein in presence of GTP
Method in brief: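 Jurkat crude lysate prepared with a Dounce homogeniser was treated at eight concentrations spanning 0.1 to 10 mM, 10 min at room temperature then 3 min at 37 °C. Solubilisation with 0.8% NP40 and benzonase and ultracentrifugation preceded TMT labelling of the supernatant for LC-MS/MS. Fold change against the detergent-processed vehicle was determined per replicate from vsn-normalised intensities, across three independent experiments.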

Chain of UniProt O14776 (O14776 whole entry): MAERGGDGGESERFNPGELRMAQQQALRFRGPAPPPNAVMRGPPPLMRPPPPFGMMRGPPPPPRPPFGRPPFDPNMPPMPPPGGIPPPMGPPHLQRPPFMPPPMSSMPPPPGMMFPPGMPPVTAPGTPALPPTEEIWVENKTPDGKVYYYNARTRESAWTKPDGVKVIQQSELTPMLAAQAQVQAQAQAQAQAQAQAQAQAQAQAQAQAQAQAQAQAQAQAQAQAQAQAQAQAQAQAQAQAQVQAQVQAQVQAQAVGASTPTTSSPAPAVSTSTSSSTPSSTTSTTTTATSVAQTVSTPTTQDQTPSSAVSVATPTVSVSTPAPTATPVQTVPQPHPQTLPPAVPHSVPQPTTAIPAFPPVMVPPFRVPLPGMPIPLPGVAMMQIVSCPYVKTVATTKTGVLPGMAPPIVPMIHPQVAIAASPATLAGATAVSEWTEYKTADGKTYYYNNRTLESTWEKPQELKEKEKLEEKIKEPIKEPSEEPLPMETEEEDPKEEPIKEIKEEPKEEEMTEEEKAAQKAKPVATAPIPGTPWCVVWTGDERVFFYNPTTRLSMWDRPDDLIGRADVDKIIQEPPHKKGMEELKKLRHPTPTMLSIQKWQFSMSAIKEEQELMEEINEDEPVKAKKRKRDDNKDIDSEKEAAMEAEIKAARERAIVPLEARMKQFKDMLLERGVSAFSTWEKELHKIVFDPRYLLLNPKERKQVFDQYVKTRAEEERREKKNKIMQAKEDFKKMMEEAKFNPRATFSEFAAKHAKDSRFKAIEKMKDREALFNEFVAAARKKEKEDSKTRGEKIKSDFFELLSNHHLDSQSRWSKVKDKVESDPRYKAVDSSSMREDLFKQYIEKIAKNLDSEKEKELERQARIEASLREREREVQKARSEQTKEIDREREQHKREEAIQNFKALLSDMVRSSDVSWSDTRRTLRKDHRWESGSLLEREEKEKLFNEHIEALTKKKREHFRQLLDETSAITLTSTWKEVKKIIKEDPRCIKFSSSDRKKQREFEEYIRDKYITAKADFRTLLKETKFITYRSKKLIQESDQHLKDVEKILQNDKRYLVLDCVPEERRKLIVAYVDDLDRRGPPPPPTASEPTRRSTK
Chain of UniProt O15042 (O15042 whole entry, one chain of several): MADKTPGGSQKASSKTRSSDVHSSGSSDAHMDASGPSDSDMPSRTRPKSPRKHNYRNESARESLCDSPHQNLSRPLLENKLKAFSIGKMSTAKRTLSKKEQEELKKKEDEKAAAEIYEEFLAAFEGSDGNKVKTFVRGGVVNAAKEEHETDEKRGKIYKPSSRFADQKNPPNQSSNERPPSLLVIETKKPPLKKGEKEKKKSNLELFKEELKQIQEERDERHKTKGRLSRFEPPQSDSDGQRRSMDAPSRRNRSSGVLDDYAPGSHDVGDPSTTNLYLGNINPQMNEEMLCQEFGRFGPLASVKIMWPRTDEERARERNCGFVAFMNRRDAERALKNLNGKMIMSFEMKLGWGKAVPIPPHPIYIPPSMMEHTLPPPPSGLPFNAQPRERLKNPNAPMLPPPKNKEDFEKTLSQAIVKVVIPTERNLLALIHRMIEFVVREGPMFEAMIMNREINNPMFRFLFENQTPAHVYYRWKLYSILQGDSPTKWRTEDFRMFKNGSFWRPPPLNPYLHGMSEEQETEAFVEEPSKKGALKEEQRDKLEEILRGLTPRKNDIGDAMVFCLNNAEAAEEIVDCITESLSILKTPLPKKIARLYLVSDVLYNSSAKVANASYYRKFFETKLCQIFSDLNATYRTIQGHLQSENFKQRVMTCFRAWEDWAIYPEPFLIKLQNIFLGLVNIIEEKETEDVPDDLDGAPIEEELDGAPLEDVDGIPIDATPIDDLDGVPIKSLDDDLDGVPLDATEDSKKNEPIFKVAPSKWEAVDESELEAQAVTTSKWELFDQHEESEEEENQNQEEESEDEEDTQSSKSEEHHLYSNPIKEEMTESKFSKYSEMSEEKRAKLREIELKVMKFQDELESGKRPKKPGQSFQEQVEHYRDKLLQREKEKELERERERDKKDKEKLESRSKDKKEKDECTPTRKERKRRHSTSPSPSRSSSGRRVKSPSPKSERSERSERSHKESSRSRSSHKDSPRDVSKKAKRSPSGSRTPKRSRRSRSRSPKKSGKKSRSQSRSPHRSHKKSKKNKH
Chain of UniProt O43665 (O43665 whole entry): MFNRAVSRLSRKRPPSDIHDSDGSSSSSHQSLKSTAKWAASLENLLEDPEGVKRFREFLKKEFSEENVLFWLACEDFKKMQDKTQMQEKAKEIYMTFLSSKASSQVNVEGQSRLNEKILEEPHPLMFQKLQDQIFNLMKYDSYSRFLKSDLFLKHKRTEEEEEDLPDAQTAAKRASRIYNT
Chain of UniProt P14550 (P14550 whole entry): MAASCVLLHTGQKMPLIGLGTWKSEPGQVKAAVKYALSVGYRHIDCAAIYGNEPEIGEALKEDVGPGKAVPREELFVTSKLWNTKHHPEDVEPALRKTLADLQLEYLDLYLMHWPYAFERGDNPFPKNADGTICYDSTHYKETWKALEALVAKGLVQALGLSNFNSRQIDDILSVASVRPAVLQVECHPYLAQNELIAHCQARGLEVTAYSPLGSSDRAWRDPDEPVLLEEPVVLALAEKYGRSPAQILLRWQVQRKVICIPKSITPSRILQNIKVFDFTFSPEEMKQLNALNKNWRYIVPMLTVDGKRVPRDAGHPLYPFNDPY
Chain of UniProt P41091 (P41091 whole entry): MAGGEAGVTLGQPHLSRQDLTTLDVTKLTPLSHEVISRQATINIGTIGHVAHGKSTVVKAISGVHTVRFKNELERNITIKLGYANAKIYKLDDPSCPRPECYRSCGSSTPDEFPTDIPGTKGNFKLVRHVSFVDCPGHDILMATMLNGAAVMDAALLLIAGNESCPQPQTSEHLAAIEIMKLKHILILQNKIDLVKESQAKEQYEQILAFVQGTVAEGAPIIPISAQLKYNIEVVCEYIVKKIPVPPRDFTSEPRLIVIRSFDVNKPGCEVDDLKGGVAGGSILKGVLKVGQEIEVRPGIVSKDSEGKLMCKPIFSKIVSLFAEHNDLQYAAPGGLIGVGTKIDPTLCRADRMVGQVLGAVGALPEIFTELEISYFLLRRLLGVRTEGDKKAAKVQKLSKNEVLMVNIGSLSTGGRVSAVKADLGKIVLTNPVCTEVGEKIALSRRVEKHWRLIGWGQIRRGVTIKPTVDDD
Chain of UniProt P51114 (P51114 whole entry): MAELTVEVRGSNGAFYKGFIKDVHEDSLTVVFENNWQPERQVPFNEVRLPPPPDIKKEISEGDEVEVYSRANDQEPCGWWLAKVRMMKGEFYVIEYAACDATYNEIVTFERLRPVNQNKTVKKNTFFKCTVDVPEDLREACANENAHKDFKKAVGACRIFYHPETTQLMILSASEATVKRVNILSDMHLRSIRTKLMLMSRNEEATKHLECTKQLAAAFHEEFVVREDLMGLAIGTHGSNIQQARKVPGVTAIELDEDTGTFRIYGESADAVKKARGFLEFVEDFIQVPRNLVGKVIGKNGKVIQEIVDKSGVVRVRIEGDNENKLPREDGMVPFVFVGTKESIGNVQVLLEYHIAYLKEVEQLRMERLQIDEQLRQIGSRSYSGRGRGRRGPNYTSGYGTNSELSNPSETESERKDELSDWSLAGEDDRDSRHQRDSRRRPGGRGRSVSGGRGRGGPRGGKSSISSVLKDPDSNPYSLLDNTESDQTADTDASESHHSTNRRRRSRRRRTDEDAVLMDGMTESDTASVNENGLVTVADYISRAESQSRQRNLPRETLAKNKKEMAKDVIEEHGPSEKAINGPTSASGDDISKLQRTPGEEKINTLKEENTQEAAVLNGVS
Chain of UniProt O43865 (O43865 whole entry): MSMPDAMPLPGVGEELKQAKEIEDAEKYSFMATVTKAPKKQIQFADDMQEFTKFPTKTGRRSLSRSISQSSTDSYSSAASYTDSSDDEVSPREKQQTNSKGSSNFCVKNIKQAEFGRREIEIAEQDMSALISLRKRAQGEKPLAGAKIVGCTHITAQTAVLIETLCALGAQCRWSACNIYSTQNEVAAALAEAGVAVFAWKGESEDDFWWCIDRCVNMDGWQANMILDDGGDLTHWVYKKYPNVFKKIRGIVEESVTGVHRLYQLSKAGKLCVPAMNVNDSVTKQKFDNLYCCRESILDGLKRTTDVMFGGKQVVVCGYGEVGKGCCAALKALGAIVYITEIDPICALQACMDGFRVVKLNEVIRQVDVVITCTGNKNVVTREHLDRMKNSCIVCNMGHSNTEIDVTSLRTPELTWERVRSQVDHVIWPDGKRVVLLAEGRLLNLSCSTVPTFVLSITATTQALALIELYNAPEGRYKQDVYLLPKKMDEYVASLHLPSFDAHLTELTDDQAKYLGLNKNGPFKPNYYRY
Chain of UniProt P49840 (P49840 whole entry, looked up): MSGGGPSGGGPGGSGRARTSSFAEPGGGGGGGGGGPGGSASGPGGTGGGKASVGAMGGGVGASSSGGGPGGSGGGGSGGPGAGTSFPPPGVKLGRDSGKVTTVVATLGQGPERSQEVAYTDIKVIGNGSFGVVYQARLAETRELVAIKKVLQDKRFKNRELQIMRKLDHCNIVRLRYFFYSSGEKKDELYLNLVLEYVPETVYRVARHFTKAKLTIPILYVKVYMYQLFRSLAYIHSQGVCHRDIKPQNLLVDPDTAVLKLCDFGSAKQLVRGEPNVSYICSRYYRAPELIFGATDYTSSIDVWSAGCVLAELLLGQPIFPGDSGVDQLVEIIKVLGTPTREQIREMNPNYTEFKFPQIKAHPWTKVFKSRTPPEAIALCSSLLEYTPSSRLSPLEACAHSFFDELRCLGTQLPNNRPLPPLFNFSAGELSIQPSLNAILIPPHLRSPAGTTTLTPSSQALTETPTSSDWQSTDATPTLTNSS
Chain of UniProt P16401 (P16401 whole entry): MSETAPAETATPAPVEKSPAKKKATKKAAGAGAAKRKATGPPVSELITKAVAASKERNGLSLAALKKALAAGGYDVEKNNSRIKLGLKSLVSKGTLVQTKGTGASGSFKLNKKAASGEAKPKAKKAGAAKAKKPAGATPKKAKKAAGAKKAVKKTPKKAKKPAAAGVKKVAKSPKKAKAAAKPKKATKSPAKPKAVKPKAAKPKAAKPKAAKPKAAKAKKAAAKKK

Target	NP40-soluble protein abundance (concentration: 0.1mM)	NP40-soluble protein abundance (concentration: 0.5mM)	NP40-soluble protein abundance (concentration: 1mM)	NP40-soluble protein abundance (concentration: 2mM)	NP40-soluble protein abundance (concentration: 4mM)	NP40-soluble protein abundance (concentration: 6mM)	NP40-soluble protein abundance (concentration: 8mM)	NP40-soluble protein abundance (concentration: 10mM)
UniProt P51532|P51532-2|P51532-3|P51532-4|P51532-5|Q9HBD4	1.016 ± 0.0073	1.07 ± 0.045	1.1 ± 0.083	1.15 ± 0.13	1.19 ± 0.15	1.2 ± 0.17	1.24 ± 0.23	1.21 ± 0.21
UniProt O95793|O95793-2	0.997 ± 0.045	1.02 ± 0.044	1.1 ± 0.079	1.18 ± 0.076	1.33 ± 0.11	1.42 ± 0.13	1.54 ± 0.2	1.82 ± 0.31
UniProt O15042|O15042-2|E7ET15	1 ± 0.011	1.08 ± 0.013	1.15 ± 0.05	1.18 ± 0.094	1.24 ± 0.13	1.32 ± 0.14	1.4 ± 0.22	1.37 ± 0.23
UniProt O43665|O43665-2|O43665-3	0.802 ± 0.079	0.748 ± 0.035	0.872 ± 0.14	0.865 ± 0.068	0.791 ± 0.038	0.837 ± 0.034	0.79 ± 0.089	0.909 ± 0.14
UniProt O14776|O14776-2	0.97 ± 0.042	0.962 ± 0.056	0.979 ± 0.047	0.953 ± 0.083	0.989 ± 0.079	1.01 ± 0.084	1.05 ± 0.05	1.04 ± 0.071
M0R2U2|P22087 (UniProt P22087)	1.02 ± 0.054	1.03 ± 0.032	1.08 ± 0.068	1.21 ± 0.056	1.52 ± 0.068	1.77 ± 0.082	2.13 ± 0.11	2.47 ± 0.083
KIN (UniProt O60870)	0.9988 ± 0.0042	0.993 ± 0.013	0.9497 ± 0.0058	0.929 ± 0.029	0.916 ± 0.021	0.908 ± 0.024	0.9015 ± 0.007	0.885 ± 0.053
UniProt O75554|O75554-2	1.01 ± 0.045	1.07 ± 0.1	1.08 ± 0.083	1.05 ± 0.12	1.04 ± 0.059	1.09 ± 0.12	1.12 ± 0.072	1.06 ± 0.034
UniProt O75170|O75170-2|O75170-3|O75170-4|O75170-5	1 ± 0.15	0.979 ± 0.059	1.03 ± 0.12	1 ± 0.043	0.973 ± 0.071	0.992 ± 0.056	0.963 ± 0.065	1.05 ± 0.075
P0C0S5|Q71UI9 (UniProt Q71UI9+P0C0S5)	0.898 ± 0.042	0.919 ± 0.033	1.11 ± 0.065	1.11 ± 0.06	1.12 ± 0.06	1.25 ± 0.094	1.25 ± 0.079	1.57 ± 0.18
GLRX3 (UniProt O76003)	0.92 ± 0.052	0.946 ± 0.058	0.934 ± 0.068	0.882 ± 0.088	0.864 ± 0.075	0.885 ± 0.085	0.885 ± 0.035	0.871 ± 0.081
ARID1A (UniProt O14497)	0.993 ± 0.031	1.06 ± 0.016	1.08 ± 0.055	1.08 ± 0.084	1.1 ± 0.1	1.12 ± 0.12	1.16 ± 0.17	1.13 ± 0.17
J3KQL8|Q9BQE5 (UniProt Q9BQE5)	0.987 ± 0.019	1.01 ± 0.041	0.984 ± 0.054	0.956 ± 0.058	0.917 ± 0.044	0.982 ± 0.05	0.957 ± 0.045	0.928 ± 0.051
FXR1 (UniProt P51114)	1.13 ± 0.11	1.23 ± 0.075	1.31 ± 0.042	1.54 ± 0.07	1.885 ± 0.0094	2.02 ± 0.03	2.16 ± 0.091	2.28 ± 0.13
PARP1 (UniProt P09874)	1.02 ± 0.026	1.05 ± 0.034	1.05 ± 0.033	1.15 ± 0.052	1.31 ± 0.069	1.43 ± 0.054	1.47 ± 0.043	1.5 ± 0.028
UniProt P30622|P30622-1	0.996 ± 0.068	1 ± 0.086	1.01 ± 0.08	0.97 ± 0.11	0.953 ± 0.076	0.954 ± 0.069	1 ± 0.088	1.01 ± 0.11
PYGB (UniProt P11216)	1.11 ± 0.12	1.19 ± 0.21	1.2 ± 0.28	1.45 ± 0.5	1.71 ± 0.63	1.78 ± 0.69	1.75 ± 0.61	1.79 ± 0.67
POLR2E (UniProt P19388)	1.06 ± 0.11	1.09 ± 0.11	1.15 ± 0.16	1.19 ± 0.18	1.22 ± 0.18	1.19 ± 0.19	1.16 ± 0.16	1.11 ± 0.16
UniProt O43865	0.969 ± 0.025	0.99 ± 0.044	0.959 ± 0.057	0.944 ± 0.025	0.914 ± 0.021	0.955 ± 0.029	0.973 ± 0.056	0.98 ± 0.047
UniProt P50395|Q5SX86	0.966 ± 0.022	0.999 ± 0.023	0.916 ± 0.02	0.899 ± 0.0095	0.882 ± 0.012	0.89 ± 0.017	0.859 ± 0.04	0.829 ± 0.057
UniProt P17812	1.04 ± 0.085	1.03 ± 0.089	0.924 ± 0.05	0.916 ± 0.096	0.904 ± 0.077	0.883 ± 0.076	0.864 ± 0.041	0.819 ± 0.086
M0R2S1|P62987 (UniProt P62987)	0.88 ± 0.084	0.895 ± 0.11	1.01 ± 0.17	0.915 ± 0.11	0.89 ± 0.089	0.886 ± 0.068	0.867 ± 0.12	0.941 ± 0.11
AKR1A1 (UniProt P14550)	0.93 ± 0.035	0.912 ± 0.034	0.888 ± 0.04	0.876 ± 0.037	0.873 ± 0.047	0.849 ± 0.04	0.831 ± 0.088	0.825 ± 0.08
LGALS1 (UniProt P09382)	0.889 ± 0.036	0.886 ± 0.037	0.885 ± 0.042	0.789 ± 0.055	0.813 ± 0.11	0.822 ± 0.067	0.821 ± 0.03	0.809 ± 0.055
UniProt O95758-2|O95758-6|O95758|O95758-1|O95758-4|O95758-5|O95758-7	1.02 ± 0.074	0.974 ± 0.052	1.02 ± 0.064	1.05 ± 0.11	0.994 ± 0.088	0.972 ± 0.05	0.959 ± 0.058	0.951 ± 0.038
EIF2S3 (UniProt P41091)	1.02 ± 0.024	1.05 ± 0.045	0.967 ± 0.015	0.98 ± 0.071	0.981 ± 0.04	0.995 ± 0.038	0.956 ± 0.025	0.931 ± 0.065
HIST1H1B (UniProt P16401)	0.956 ± 0.023	0.937 ± 0.02	1.09 ± 0.037	1.15 ± 0.014	1.22 ± 0.042	1.272 ± 0.012	1.22 ± 0.039	1.73 ± 0.19
SLC16A7 (UniProt O60669)	1.09 ± 0.034	0.98 ± 0.24	1.143 ± 0.0046	1.06 ± 0.15	1.1 ± 0.079	0.966 ± 0.15	1.12 ± 0.089	1.05 ± 0.16
UniProt P49840	0.981 ± 0.028	1.03 ± 0.029	0.913 ± 0.022	0.939 ± 0.02	0.921 ± 0.044	0.925 ± 0.021	0.875 ± 0.051	0.888 ± 0.051
